Data published in PubChem BioAssay AID2685 (National Center for Advancing Translational Sciences (NCATS), 2010).
Out of some 320,000 compounds screened, about 2,100 (0.66%) were called active. Not shown: some 53% with an inconclusive outcome. Calls come from the whole dose curve; as a rule, active = well fitted inhibition curve with a large enough effect in the signal ratio, with a control signal flat (not every such curve was filed as active); inconclusive = small, poorly fitted or top-dose-only effect, or effect the other way, or a change in a side signal; inactive = flat fitted curve, though single readings scatter; the % refers to the signal ratio. Only a selection was taken, and actives are over-represented in it overall.

test: qHTS Assay for Lipid Storage Modulators in Drosophila S3 Cells; conditions: BODIPY lipid droplet fluorescence, 18-24 h, cells fed with added oleic acid; cell number change: measured here: cell count max response; series mostly up to 46.1 µM;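 for cell number change: cells counted by Cell Tracker Red CMTPX staining in the red channel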; for lipid storage change, negative = inhibition: % is set by controls: 0 for no effect and ±100 for the full control effect
Summary of the method: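 Drosophila S3 cells got compounds at several concentrations plus oleic acid (400 uM solution). Laser-scanning cytometry with 488 nm excitation read lipid droplets at 500-530 nm and cells at 575-640 nm. Percent activity was relative to 20 uM Triacsin C.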
Potency is the fitted concentration of half-maximal effect.

Row | Structure (SMILES) | Potency | cell number change [%] | lipid storage change, negative = inhibition
1 | O=C1c2cc3ccccc3c(-c3ccccc3)c2C(=O)N1c1ccccn1 | 23.1 µM (active) | -7.79 | –
2 | COc1ccc(OCCCCOc2ccccc2Cl)cc1 | inactive | 0.395 | –
3 | COc1ccc(C(=O)C(C)OC(=O)c2cccc(S(=O)(=O)Nc3cc(Cl)c(OC)cc3OC)c2)cc1 (configuration not stated) | inactive | -7.94 | –
4 | O=S(=O)(c1cccs1)N1CCC(Cc2ccccc2)CC1 | inactive | -12 | –
5 | Nc1c(C(=O)NCC2CCCO2)sc2nc3c(c(-c4ccco4)c12)CC/C3=C\c1ccco1 (configuration not stated) | 8.2 µM (active) | 3.45 | –
6 | CCOc1ccc2ccccc2c1C(=O)Nc1cc(=O)n(C)c(=O)n1C | inactive | -14 | –
7 | COc1ccc2nc(N3CCN(C(=O)c4ccc([N+](=O)[O-])o4)CC3)sc2c1 | 4.61 µM (active) | – | –
8 | CCc1nnc(NC(=O)CSc2nc3ccccc3o2)s1 | inactive | – | –
9 | COc1cc(C(=O)N2CCN(C)CC2)cc(OC)c1OC | inactive | -9.94 | –
10 | CC(=O)c1sc(NC(=O)c2cc(=O)c3ccccc3o2)nc1C | inactive | -11.4 | –
11 | Cc1cccc(N2CCN(C(=O)c3ccc(CS(=O)Cc4ccc(Cl)cc4)o3)CC2)c1C (configuration not stated) | inactive | -21 | –
12 | CCOC(=O)c1cc(-c2ccc(OC)cc2)n(CCC(=O)NC2CCN(Cc3ccccc3)CC2)c1C | inactive | 11 | –
13 | COC(=O)c1sccc1N/N=C/c1cccc(Oc2ccccc2)c1 | inactive | -12.1 | –
14 | COc1ccc(C(=O)N/N=C(\C)CC(=O)Nc2cccc(C(F)(F)F)c2)cc1 | inactive | -2.05 | –
15 | C/C(=N\O)c1c(O)cc(-c2ccccc2)n(-c2ccccc2)c1=O | inactive | 13.2 | –
16 | CCCC(O)(CCC)C(=O)NN(C(=O)OC)c1ccccc1 | inactive | 12.3 | –
17 | CC(NC(=O)C1CCC1)c1ccccc1 (configuration not stated) | inactive | – | –
18 | O=C(NCC(c1ccccc1)N1CCCC1)C1CCN(C(=O)Nc2ccccc2)CC1 (configuration not stated) | inactive | -22 | –
19 | O=C(C1CCN(C2CCN(C/C=C/c3ccccc3)CC2)CC1)N1CCOCC1 | inactive | 7.25 | –
20 | COc1ccc(OC)c(N(CC(=O)Nc2ccc(NC(C)=O)cc2)S(C)(=O)=O)c1 | inactive | 18.4 | –
21 | COc1ccc(-n2nc3c(c2NC(=O)CCCl)CSC3)cc1 | inactive | 1.89 | –
22 | NC(=O)c1ccc(NC(=O)COC(=O)/C=C/c2ccc3c(c2)OCO3)cc1 | inactive | 9.72 | –
23 | CC(=O)Nc1cccc(C(=O)NC(C)c2ccc(S(N)(=O)=O)cc2)c1 (configuration not stated) | 1.64 µM (active) | 21.3 | –
24 | CC(C)OC(=O)CSc1nc2c(cc1C#N)CCCCC2 | inactive | – | –

Row | Structure (SMILES) | Potency | cell number change [%] | lipid storage change, negative = inhibition
25 | O=C1c2ccccc2C(=O)N1Cc1ccccn1 | inactive | -28 | –
26 | Cc1cc(Oc2ccccc2)nc(NCc2ccccc2)n1 | inactive | -8.62 | –
27 | Cc1nn(Cc2ccc(Cl)cc2)c(C)c1NC(=O)C1CC=CCC1C(=O)O (configuration not stated) | inactive | 2.56 | –
28 | CCN(CC)c1nc(SCC(=O)O)nc(N(CC)CC)n1 | inactive | – | –
29 | NC(=O)c1ccc(N=Nc2c(O)c3ccccc3[nH]c2=O)cc1 | inactive | 9.46 | –
30 | COc1ccc(NC(=O)C(=O)Nc2cccc3cccnc23)cc1OC | inactive | 32.1 | –
31 | CSCCC(NS(=O)(=O)c1ccccc1F)C(=O)NNC(=O)c1csc(N2CCOCC2)n1 (configuration not stated) | – | -7.74 | 27.4% [at 0.0737 µM] (inactive)
32 | CC(=O)c1ccc(NC(=O)/C(=C\c2cccs2)NC(=O)c2ccco2)cc1 | inactive | 17 | –
33 | Cc1ccccc1NC(=O)CN1C(=O)N/C(=C\c2ccc(N3CCOCC3)c(F)c2)C1=O | inactive | -7.47 | –
34 | CCCCC(O)(CCCC)C(=O)NN(C(=O)OC)c1ccccc1 | inactive | 0.36 | –
35 | CC(C)(C)c1nnc(NC(=O)c2ccc3c(c2)OCO3)s1 | inactive | 5.88 | –
36 | CCOC(=O)Cc1nnc(NC(=O)CSc2ccc(C)cc2)s1 | inactive | 10.4 | –
37 | CCS(=O)(=O)N1CCC(C(=O)NCc2ccc(OC)cc2OC)CC1 | inactive | 16 | –
38 | CCCN(CC1CC1)C(=O)COC(=O)c1oc2c(F)cccc2c1C | 1.64 µM (active) | 1.1 | –
39 | O=C(COC(=O)c1cc2ccccc2o1)c1ccccc1 | inactive | -6.43 | –
40 | CN1CCN(c2nc(C(N)=O)cc(-c3ccccc3)n2)CC1 | inactive | -10.6 | –
41 | CCCCc1c(O)nc2sc3cc(OC)ccc3n2c1=O | 10.3 µM (active) | 9.25 | –
42 | O=C(NNC(=O)c1ccc2ccccc2c1O)Nc1ccc(F)cc1 | inactive | 22.7 | –
43 | Cc1cc(C(=O)NC2CCC(C)CC2)c(C)o1 (configuration not stated) | inactive | -8.31 | –
44 | O=C1CC(C(=O)Nc2cc(Cl)ccc2Cl)n2ncnc2N1 (configuration not stated) | – | -2.1 | 6.51% [at 9.22 µM] (inactive)
45 | CC1CC(C)CN(C(=O)COC(=O)c2nn(C)c(=O)c3ccccc23)C1 (configuration not stated) | inactive | 14.1 | –
46 | CCc1nn(C(CC)C(=O)NCc2cccs2)c(=O)c2cc3occc3n12 (configuration not stated) | inactive | -4.96 | –
47 | CN=C1SC(CC(=O)Nc2ccc(F)cc2F)C(=O)N1/N=C(\C)c1cccc(OCC(=O)O)c1 (configuration not stated) | inactive | 5.65 | –
48 | CNNC(=S)NC1CC2CC1C1C=CCC21 (configuration not stated) | inactive | 17.5 | –

Row | Structure (SMILES) | Potency | cell number change [%] | lipid storage change, negative = inhibition
49 | CCOC(=O)N1CCN(C(=O)CN(c2cccc(C)c2)S(=O)(=O)c2ccc(C)cc2)CC1 | 5.8 µM (active) | 6.11 | –
50 | CCN(CC)N=Nc1ccc(S(N)(=O)=O)cc1 | inactive | -10.8 | –
51 | Fc1cnc(N2CCOCC2)nc1N1CCc2ccccc21 | inactive | -10.6 | –
52 | CN(C)c1ccc(/C=C2\C(=N)N3C(=NC2=O)Sc2cc(S(C)(=O)=O)ccc23)cc1 | 5.8 µM (active) | 29.8 | –
53 | Cc1ccc(C(=O)Nc2onc(C)c2C#N)cc1 | inactive | – | –
54 | CCOC(=O)C(NC(C)=O)(Nc1ccc(F)cc1)C(F)(F)F (configuration not stated) | inactive | -0.408 | –
55 | COc1ccc(N2CCN(CC(=O)Nc3cc(C)on3)CC2)cc1 | inactive | 7.54 | –
56 | Cc1ccc(Cc2nc(-c3cccnc3)no2)cc1 | inactive | -9.21 | –
57 | CCOc1ccc(N(CC(=O)NCC2CCCO2)S(=O)(=O)c2ccc(OC)c(OC)c2)cc1 (configuration not stated) | inactive | 14.4 | –
58 | O=C1C(=Cc2cccs2)C(=O)c2ccccc21 | 18.4 µM (active) | -7.62 | –
59 | COc1cc(CN2CCN(C(c3ccccc3)c3ccccc3)CC2)cc(OC)c1OC | inactive | 6.8 | –
60 | COC(=O)c1ccc(OC(=O)c2ccccn2)cc1 | inactive | 10.3 | –
61 | CC[C@H](C)[C@H](NC(N)=O)C(=O)Nc1ccc(S(=O)(=O)NC(C)C)cc1 | inactive | 3.97 | –
62 | O=C(CCN1C(=O)/C(=C/c2ccco2)SC1=S)Nc1ccc(C(=O)O)c(O)c1 | inactive | -0.876 | –
63 | COc1ccccc1NC(=O)Nc1cccc(NC(C)=O)c1 | inactive | -3.02 | –
64 | CCN(CC)CCNC(=O)c1ccccc1N | 23.1 µM (active) | -10.7 | –
65 | Cc1cccn2c(=O)c3cc(C(=O)NCCc4ccccc4)sc3nc12 | inactive | -15.4 | –
66 | Cc1ccnc2c1ccc1c(C)ccnc12 | inactive | -0.829 | –
67 | CCN1CCN(Cc2c(C(=O)N/N=C(\C)c3ccc(Cl)c(Cl)c3)nnn2-c2nonc2N)CC1 | inactive | -0.855 | –
68 | COc1cc(OC)cc(C(=O)N2CCN(C(=O)c3ccc(OC)c(OC)c3)CC2)c1 | inactive | 14.7 | –
69 | Nc1cc(C(=O)OCC(=O)N2CCCC2=O)ccc1Cl | inactive | – | –
70 | CC1(C)CC2CC(C)(CN2C(=O)c2cccs2)C1 (configuration not stated) | inactive | -7.87 | –
71 | Cc1cccc(/C=C/c2nc3ccccc3c(=O)[nH]2)c1 | inactive | -2.24 | –
72 | CCOc1ccc(-c2ccc(NS(=O)(=O)c3cc([N+](=O)[O-])c(C)c([N+](=O)[O-])c3)cc2)nn1 | 23.1 µM (active) | -5.38 | –

Row | Structure (SMILES) | Potency | cell number change [%] | lipid storage change, negative = inhibition
73 | Cc1cccc([C@@H]2[C@@H]3C(=O)N(Cc4ccccc4)C(=O)[C@@H]3[C@]3(C)C(=O)N(c4ccc(Br)cc4)C(=O)N23)c1 | 2.31 µM (active) | 17.2 | –
74 | O=C(COC(=O)c1c2c(nc3ccccc13)/C(=C\c1cccs1)CCC2)Nc1ccccc1Cl | 0.58 µM (active) | -12.6 | –
75 | Cc1ccc(S(=O)(=O)CCC(=O)Nc2nc(-c3cccnc3)cs2)cc1 | 13 µM (active) | -24.9 | –
76 | OCCN(Cc1ccccc1)CC1CC2C=CC1C2 (configuration not stated) | 29.1 µM (active) | 0.638 | –
77 | CCOc1ccc(S(=O)(=O)NCC2CCCO2)cc1NC(=O)c1ccccc1F (configuration not stated) | inactive | 23.9 | –
78 | Cc1cccn2c(=O)c3cc(C(=O)NCCC4=CCCCC4)n(C)c3nc12 | 18.4 µM (active) | -17.7 | –
79 | Fc1ccc(N/N=C(/c2ccccc2)c2ccccn2)cc1 | inactive | 9.54 | –
80 | N=c1n(CCN2CCCCC2)c2ccccc2n1CC(O)c1ccco1 (configuration not stated) | inactive | 15.8 | –
81 | COc1ccc(/C(C)=N/NC(=O)CNC(=O)c2cccnc2)cc1 | inactive | 7.78 | –
82 | O=C(COC(=O)c1ccc(Br)o1)NCCc1ccccc1 | inactive | 14.1 | –
83 | COc1ccccc1CN1CCSCC1 | 23.1 µM (active) | -20 | –
84 | S=C(NCc1cccc(Cl)c1)NCc1ccco1 | inactive | 29.3 | –
85 | C=CCNC(=O)c1ccccc1NC(=O)c1ccc(Cl)c(S(=O)(=O)Nc2ccccc2)c1 | inactive | -6.78 | –
86 | CC(=O)c1cccc(NS(=O)(=O)c2ccc(N/C=C/C(=O)c3ccc(F)cc3)cc2)c1 | inactive | -28.4 | –
87 | CCN(Cc1ccncc1)C(=O)c1cc(COc2ccc(F)cc2F)on1 | inactive | -20.5 | –
88 | C/C(=N/Nc1ncc(C(F)(F)F)cc1Cl)c1ccncc1 | inactive | -2.18 | –
89 | CC(CNC(=O)Cn1ccc2cc(S(=O)(=O)N3CCCC3)ccc21)c1ccccc1 (configuration not stated) | inactive | 5.34 | –
90 | CCN1CCCC1CNCc1ccccc1OCc1ccc(F)cc1 (configuration not stated) | inactive | 13.4 | –
91 | CC1NC2(C(=O)N(Cc3ccccc3)c3ccccc32)C2C(=O)N(c3ccccc3)C(=O)C12 (configuration not stated) | inactive | – | –
92 | Cc1ccc(C(C)C)c(OCC(=O)Nc2ccc3c(c2)nc(CCN2CCCCC2)n3C)c1 | inactive | – | –
93 | Fc1ccc(CNn2cnnc2SCc2ccc(F)cc2)cc1 | inactive | 9.34 | –
